Measurements reported in PubChem BioAssay.
A number with no mark means an inactive call. The rule behind the calls is not given here.

molecular target: Pantothenate synthetase (Mycobacterium tuberculosis (strain ATCC 25618 / H37Rv)) (UniProt P9WIL5); test: Recombinant Mtb pantothenate synthetase (PanC) inhibitors, coupled enzyme, confirmatory (AID 375); settings: coupled enzyme assay; at 10 µM, active compounds read high;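 note: 0% = full reaction with vehicle and 100% = no enzyme background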
Sequence (P9WIL5 whole entry, looked up): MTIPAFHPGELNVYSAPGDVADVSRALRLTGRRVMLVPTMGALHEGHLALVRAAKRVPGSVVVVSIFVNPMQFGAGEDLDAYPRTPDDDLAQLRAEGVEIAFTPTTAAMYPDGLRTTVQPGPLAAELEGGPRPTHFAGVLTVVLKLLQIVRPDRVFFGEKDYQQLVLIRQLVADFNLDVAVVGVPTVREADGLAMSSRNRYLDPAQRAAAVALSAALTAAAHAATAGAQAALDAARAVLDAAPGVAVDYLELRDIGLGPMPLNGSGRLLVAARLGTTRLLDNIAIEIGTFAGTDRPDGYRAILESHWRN

Compound | inhibition
CC(=O)c1ccc(NC(=O)c2noc3c2CCCCC3)cc1 | 1%
Cc1cccc(C)c1NC(=O)C1CCCCN1C (stereo not drawn) | 0%
CCn1cc(C(=O)OCc2ccc(F)cc2)c(=O)c2ccc(C)nc21 | 5%
CCOC(=O)C1CCCN(c2c(NCc3ccco3)c(=O)c2=O)C1 (stereo not drawn) | 0%
CCCN(Cc1cc2cc(C)ccc2[nH]c1=O)C(=O)c1cccc(OC)c1 | 0%
CC(Oc1ccccc1)C(=O)NC1CC(C)(C)NC(C)(C)C1 (stereo not drawn) | 0%
COc1ccc(OC)c(C(=O)CSc2nnc(-c3ccc(OC)c(OC)c3)o2)c1 | 11%
Cc1cccc2sc(NC(=O)CN(C)S(=O)(=O)c3cccs3)nc12 | 2%
COc1ccccc1CN1C(=S)SC(C)(C)C1NO (stereo not drawn) | 0%
Nc1cc(-c2ccc(Br)cc2)nn1S(=O)(=O)c1ccccc1 | 2%
CCSc1nnc(NC(=O)C(CC)(C(F)(F)F)C(F)(F)F)s1 | 0%
COc1cccc(-c2cc(C(=O)Nc3cc(OC)c(OC)c(OC)c3)no2)c1 | 0%
Cn1c(=O)c2c(nc(NCC3CCCO3)n2C)n(C)c1=O (stereo not drawn) | 0%
CCN1CCN(CCCNC(=O)c2cc3sccc3n2CC)CC1 | 0%
O=C(COc1ncnc2ccccc12)NCc1ccc2c(c1)OCO2 | 0%
O=C(CSCc1ccc(F)cc1)NC1CCCC1 | 0%
O=C(COc1ccc(Cl)cc1)Nc1nc(-c2cccs2)cs1 | 1%
Cc1nc2ccccc2c2oc(C(=O)NCCCN3CCCC3=O)cc12 | 7%
